A selection: hits, their analogues and other compounds. The true share with any hit is near 11%.
Pf growth 96h = Primary qHTS for delayed death inhibitors of the malarial parasite plastid, 96 hour incubation. P. falciparum luciferase reporter growth, 96 h. Potency, µM (highest dose often 28.7 µM), actives largely listed as inhibitors. 6.9% of 320,000 active
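Two parasite generations (96 h, 37 C, 5% CO2) of compound exposure in infected erythrocytes (0.05% parasitemia, 2% hematocrit). Luciferase-reporter P. falciparum; decreased luminescence indicates inhibited growth, aimed at apicoplast-acting delayed death.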
AMA1 RON2 block = qHTS for Inhibitors of AMA1-RON; Towards Development of Antimalarial Drug Lead: Primary Screen | 0.2% of 360,000 active | AID 720542, 2013 | Potency, µM (top dose mostly 58.2 µM), most hits filed as inhibitors | Plasmodium falciparum AMA1 (3D7) - RON2 peptide interaction | AlphaScreen AMA1-biotinylated RON2 peptide binding; further: nearly all actives have a fitted effect of over 45% in size
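AMA1 (3D7) with his tag at 25 nM final met compounds first, then biotinylated RON2 peptide at 25 nM; detection used donor plus acceptor beads, 10 µg/mL apiece, read by AlphaScreen after 30 min at room temperature.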
Sm TGR block = qHTS Assay for the Inhibitors of Schistosoma Mansoni Peroxiredoxins; Potency, µM (top dose mostly 114 µM), actives largely listed as inhibitors; purified TGR, DTNB reduction, TNB absorbance 405 nm; 3% of 360,000 active; AID 485364, 2010; further: nearly all actives have a fitted effect of over 60% in size
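Kinetic colorimetric format: TGR-catalysed, NADPH-driven DTNB reduction monitored via TNB absorbance. Enzyme dispensed at 20 nM; compound exposure 15 min at room temperature before reaction start.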
NS1 function inh = qHTS Assay for Inhibitors of Influenza NS1 Protein Function; Potency, µM (top dose mostly 46.1 µM); 0.4% of 270,000 active; calls by dose curve; further: actives are rising curves; nearly all actives have a fitted effect of over 50% in size
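In this qHTS, NS1 from influenza A is expressed in budding yeast, where it slows growth. Cells are switched from glucose to 2% galactose medium (pH 6.0, -URA), treated with compound, and growth recovery is read at OD600.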
Pf growth 48h = Primary qHTS for delayed death inhibitors of the malarial parasite plastid, 48 hour incubation; P. falciparum luciferase growth in erythrocytes, 48 h; 5.9% of 310,000 active; AID 504832, 2011; Potency, µM (highest dose often 28.7 µM), usual class: inhibitors
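Cell-based growth assay: transgenic P. falciparum expressing firefly luciferase, cultured in red cells within RPMI 1640 containing 0.5% w/v Albumax, 24 mM bicarbonate and gentamycin. A drop in luciferase activity indicates inhibition.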
Each line names hits and unclear results; the compound was inactive in the other large screens. Unless noted, the call rests on the fitted dose curve; in most records, active means well fitted curve in the direction sought with a large enough effect; inconclusive means small, poorly fitted or top-dose-only effect, or another doubt; inactive means no such curve, though single readings can be large; an effect the other way counts as inactive or inconclusive.

Cc1cc(NC(=O)c2ccccc2)ncc1NC(=O)c1cccs1	none (no result: Sm TGR block)
COc1ccc(CC(C#N)(CO)c2nc3ccccc3[nH]2)cc1 (centres undefined)	Pf growth 96h 2.3µM, Pf growth 48h inconclusive
C/C(CCc1ccco1)=N/NC(=O)CCC(=O)Nc1cccc(Cl)c1	none
CCOc1ccc(-c2cc(-c3nc(-c4ccc(OC)c(OC)c4)no3)[nH]n2)cc1	none (no result: Pf growth 96h, AMA1 RON2 block, NS1 function inh, Pf growth 48h)
COc1ccc(C2C(C#N)=C(N)N(N(C)C)C3=C2C(=O)CC(C)(C)C3)cc1OC (centres undefined)	Pf growth 96h inconclusive, Pf growth 48h inconclusive
CCOc1cccc(CN2CCCC(C(=O)c3cc(Cl)ccc3OC)C2)c1O (centres undefined)	Pf growth 48h 1.65µM
CCCS(=O)(=O)c1c(S(=O)(=O)CCC)c2c(N)cccn2c1C(=O)c1ccc(Br)cc1	Sm TGR block inconclusive, NS1 function inh inconclusive, Pf growth 48h 11.7µM
COc1cc(NS(=O)(=O)c2ccc(NC(=S)NC(=O)c3sc4ccccc4c3Cl)cc2)nc(OC)n1	Pf growth 96h 12µM
CCOC(=O)CN1C(=O)C(Sc2n[nH]c(-c3ccc(C)cc3)n2)CCc2ccccc21 (centres undefined)	Pf growth 96h 12µM, Pf growth 48h inconclusive
COC(=O)C1=C(c2ccc(OC)c(OC)c2)C[C@@H]2CC[C@H]1N2C(=O)NCc1ccc(F)cc1	Pf growth 96h inconclusive (no result: NS1 function inh)
CC(=O)Nc1ccc(N=Nc2ccccc2)cc1	none
COc1cc(Cl)c(C)cc1NC(=O)Cc1cccs1	none
COc1ccccc1C(=O)Nc1ccnn1C1CCN(Cc2ccn[nH]2)CC1	none
O=[N+]([O-])c1ccc(-n2nnnc2-c2ccccc2)cc1	none (no result: NS1 function inh)
COC(=O)c1[nH]c2ccc(Br)cc2c1NC(=O)CN1CCCc2ccccc21	Pf growth 96h 10.4µM, Pf growth 48h inconclusive
CCS(=O)(=O)N1CCC(C(=O)NCCc2ccccc2)CC1	Pf growth 96h 1.5µM
CCC1C(=O)Nc2ccccc2N1C(=O)COc1ccccc1 (centres undefined)	none
CC[C@H]1CN2CCC1C[C@@H]2[C@@H](O)c1ccnc2ccc(OC)cc12 (some centres undefined)	none (no result: Pf growth 96h, Sm TGR block, NS1 function inh, Pf growth 48h)
CCOc1cc2c(cc1OCC)-n1cccc1C(c1ccc(OC)c(O)c1)NC2 (centres undefined)	Pf growth 48h 2.9µM
CCOC(=O)c1ccc(NC(=O)Cn2ccc([N+](=O)[O-])n2)cc1	Pf growth 96h inconclusive
COc1ccc(N=C2S/C(=C\c3ccco3)C(=O)N2CC(C)C)cc1	Pf growth 96h inconclusive, Sm TGR block 45µM, Pf growth 48h inconclusive
O=C(c1cccc(Cl)c1)C1CCCN(Cc2ccc(N3CCNC3=O)cc2)C1 (centres undefined)	Pf growth 96h 9.3µM, Pf growth 48h inconclusive (no result: Sm TGR block)
CC[C@H]1CN2CCC1C[C@H]2[C@H](O)c1ccnc2ccc(OC)cc12 (some centres undefined)	Pf growth 96h 0.0522µM, Pf growth 48h 0.0928µM (no result: NS1 function inh)
Cc1cccc(NC(=O)c2ccccc2OCC(=O)c2ccccc2)c1	none
COc1ccc(-n2c(/C=C/c3ccc(O)c(OC)c3)nc3ccccc3c2=O)cc1	Pf growth 48h inconclusive
O=C(N/N=C\c1coc2ccccc2c1=O)c1ccco1	Sm TGR block 28.2µM
Nc1ncnc2c1ccn2[C@@H]1O[C@H](CO)[C@@H](O)[C@H]1O	none (no result: Pf growth 96h, Sm TGR block, NS1 function inh, Pf growth 48h)
C/C(=N\NC(=O)C1CC1)c1ccc(Cl)c(Cl)c1	Pf growth 96h 4.1µM (no result: Pf growth 48h)
COc1ccc(F)cc1C(=O)C1CCCN(Cc2cnc(N3CCCC3)s2)C1 (centres undefined)	none
Nc1nonc1-c1noc(CCCCCN2C(=O)c3ccccc3C2=O)n1	Pf growth 96h 13µM
O=P(Cc1ccccc1)(c1ccccc1)c1ccccc1	none
COC(=O)C1=C(c2ccc(C(C)=O)cc2)C[C@@H]2CC[C@H]1N2C(=O)NCc1ccc2c(c1)OCO2	Pf growth 96h 3.29µM, Pf growth 48h 11.7µM (no result: NS1 function inh)
O=C(NC1=NCCS1)C1CCN(S(=O)(=O)c2cc([N+](=O)[O-])ccc2Cl)CC1	none (no result: Pf growth 96h, Sm TGR block, NS1 function inh, Pf growth 48h)
CCCCC(O)(CCCC)C(=O)NN(C(=O)OCC)c1ccccc1	none

Source: PubChem (National Center for Advancing Translational Sciences (NCATS))
